# Records with an inconclusive call do not appear. A call without a number means that no potency is given here. The source made the active and inactive calls. The call rests on the fitted dose curve; in most records, active means well fitted curve in the direction sought with a large enough effect; inconclusive means small, poorly fitted or top-dose-only effect, or another doubt; inactive means no such curve, though single readings can be large; an effect the other way counts as inactive or inconclusive.
# What was measured:
# [1] = biological target: Glutathione peroxidase 1 (Homo sapiens) (UniProt P07203); assay: Primary qHTS Assay for Inhibitors of Recombinant Selenoprotein Glutathione Peroxidase 1 (GPX1) (AID 1845191); further: nearly all actives have a fitted effect of over 65% in size
# Glutathione peroxidase 1 (Homo sapiens), sequence (P07203 whole entry, looked up): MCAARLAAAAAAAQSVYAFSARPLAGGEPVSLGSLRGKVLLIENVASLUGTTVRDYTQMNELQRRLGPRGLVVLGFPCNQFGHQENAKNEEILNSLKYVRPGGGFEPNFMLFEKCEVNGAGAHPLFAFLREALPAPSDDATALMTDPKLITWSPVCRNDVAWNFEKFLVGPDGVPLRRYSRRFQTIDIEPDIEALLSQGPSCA
# How it was run: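 10 nM GPX1 + cpd, 30 min RT; start w/ 1 mM GSH, 0.5 mM cumene hydroperoxide, 0.5 mM NADPH, 100 nM GR, 0.01% BSA; buffer 50 mM Tris-HCl pH 7.5, 2 mM EDTA, 150 mM NaCl; Fl 340/450, 0 & 15 min.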
# [2] = biological target: Phospholipid hydroperoxide glutathione peroxidase GPX4 (Homo sapiens) (UniProt P36969); assay: Primary qHTS Assay for Inhibitors of Recombinant Selenoprotein Glutathione Peroxidase 4 (GPX4) (AID 1845192); further: nearly all actives have a fitted effect of over 65% in size
# Phospholipid hydroperoxide glutathione peroxidase GPX4 (Homo sapiens), sequence (P36969 whole entry, looked up): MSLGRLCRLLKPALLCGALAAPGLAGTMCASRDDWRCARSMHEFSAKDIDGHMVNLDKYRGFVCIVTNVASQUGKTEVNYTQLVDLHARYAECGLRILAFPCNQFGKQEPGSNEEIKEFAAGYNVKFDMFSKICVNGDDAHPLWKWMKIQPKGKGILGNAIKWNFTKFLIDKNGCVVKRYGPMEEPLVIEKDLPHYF
# How it was run: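 NADPH consumption, followed by fluorescence at 340/450 nm between 0 and 15 min, reports GPX4 activity via coupled glutathione reductase (100 nM). Enzyme 200 nM was pre-exposed to compound 30 min; 0.5 mM cumene hydroperoxide and 1 mM GSH served as substrates.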
# [3] = biological target: Luciferin 4-monooxygenase (Photinus pyralis) (UniProt P08659); assay: Primary firefly luciferase (FLuc) qHTS assay for identification of artifact compounds. (AID 1845220); further: nearly all actives have a fitted effect of over 60% in size; further: potency means the concentration at half of the fitted maximal effect
# How it was run: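 Compounds sat 15 min at room temperature with 10 uM luciferin and 10 uM ATP (pH 7.6 Tris acetate). Firefly luciferase (10 nM final) was then added, and luminescence was read 5 min later. Data normalized to no-enzyme and DMSO controls were Hill-fitted.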
# [4] = system: Nanoluciferase (engineered Oplophorus gracilirostris luciferase); assay: Primary Nanoluciferase (NLuc) qHTS assay for identification of artifact compounds. (AID 1845222); further: potency means the concentration at half of the fitted maximal effect
# How it was run: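 Luminescence from secreted NLuc (filtered, 1:55-diluted S16 cell medium) read 5 min after Nano-Glo substrate; compounds preincubated 15 min, RT. Hill fits of inhibition normalized to DMSO and no-enzyme.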
# [5] = Primary redox qHTS assay for identification of artifact compounds. (AID 1845223)
# How it was run: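 Amplex Red (25 uM) and HRP (250 mU/mL) in HBSS, with compounds for 15 min, then 250 uM DTT for 30 min, room temperature, dark. Fluorescence 525/598 nm read; normalized to DMSO and 10 uM DA3003; Hill fit.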
# [6] = Quantitative High-Throughput drug screen in 47 multiple myeloma cell lines against the NCATS MIPE library collection: FR4_PLB cell viability assay (AID 1918924; further: nearly all actives have a fitted effect of over 35% in size; further: potency means the concentration at half of the fitted maximal effect)
# How it was run: (§1)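 Luminescent ATP measurement with CellTiter-Glo gives viability, scaled between DMSO-only wells (100%) and media-only wells (0%). Cells, 500 per well, faced library compounds for 48 hours at 37C.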
# [7] = Quantitative High-Throughput drug screen in 47 multiple myeloma cell lines against the NCATS MIPE library collection: Delta47_JCRB cell viability assay (AID 1918925; further: nearly all actives have a fitted effect of over 45% in size; further: potency means the concentration at half of the fitted maximal effect)
# How it was run: (§2)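 Relative luminescence from CellTiter-Glo served as the viability signal, referenced to DMSO-treated (100%) and cell-free medium (0%) controls. Treatment lasted 48 hours at 37C with 500 cells per well.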
# [8] = Quantitative High-Throughput drug screen in 47 multiple myeloma cell lines against the NCATS MIPE library collection: EJM_DSMZ cell viability assay (AID 1918926; further: nearly all actives have a fitted effect of over 30% in size; further: potency means the concentration at half of the fitted maximal effect)
# How it was run: as §2
# [9] = Quantitative High-Throughput drug screen in 47 multiple myeloma cell lines against the NCATS MIPE library collection: Karpas620_DSMZ cell viability assay (AID 1918959); further: nearly all actives have a fitted effect of over 30% in size; further: potency means the concentration at half of the fitted maximal effect
# How it was run: as §1
# [10] = Quantitative High-Throughput drug screen in 47 multiple myeloma cell lines against the NCATS MIPE library collection: KMM1_JCRB cell viability assay (AID 1918960); further: nearly all actives have a fitted effect of over 30% in size; further: potency means the concentration at half of the fitted maximal effect
# How it was run: (§3)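 ATP readout (CellTiter-Glo), 48 h drug incubation, 37 °C/5% CO2, 500 cells per well; normalisation to DMSO (100%) and media-only (0%) controls.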
# [11] = Quantitative High-Throughput drug screen in 47 multiple myeloma cell lines against the NCATS MIPE library collection: KHM11_PLB cell viability assay (AID 1918962); further: nearly all actives have a fitted effect of over 35% in size; further: potency means the concentration at half of the fitted maximal effect
# How it was run: as §1
# [12] = Quantitative High-Throughput drug screen in 47 multiple myeloma cell lines against the NCATS MIPE library collection: JIM3_ECACC cell viability assay (AID 1918963; further: nearly all actives have a fitted effect of over 35% in size; further: potency means the concentration at half of the fitted maximal effect)
# How it was run: as §1
# [13] = Primary fluorescence-based thiol-reactive (MSTI) qHTS assay for identification of artifact compounds. (AID 1845221);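 further: thiol-reactive compounds lower the probe fluorescence signal; nearly all actives have a fitted effect of over 65% in size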
# How it was run: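 Thiol-reactive compounds detected by quenching of 4 uM MSTI fluorescence (525/598 nm) after 1 h room-temperature dark incubation in PBS pH 7.4, 2% DMSO. qHTS titration; percent inhibition Hill-fitted against Acetyl-MSTI/MSTI controls.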
# [14] = Quantitative High-Throughput drug screen in 47 multiple myeloma cell lines against the NCATS MIPE library collection: ARD_JJKsccE7 cell viability assay (AID 1918929; further: potency means the concentration at half of the fitted maximal effect)
# How it was run: as §2
# [15] = Quantitative High-Throughput drug screen in 47 multiple myeloma cell lines against the NCATS MIPE library collection: JIM1_ECACC cell viability assay (AID 1918964; further: potency means the concentration at half of the fitted maximal effect)
# How it was run: as §2
# [16] = Quantitative High-Throughput drug screen in 47 multiple myeloma cell lines against the NCATS MIPE library collection: INA6_PLB cell viability assay (AID 1918965; further: nearly all actives have a fitted effect of over 55% in size; further: potency means the concentration at half of the fitted maximal effect)
# How it was run: (§4)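 Steps: seed 500 cells per well; pin-transfer MIPE 4.0 library; incubate 48 h at 37C, 5% CO2, humidified; add CellTiter-Glo, 5 min room temperature; read luminescence.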
# [17] = Quantitative High-Throughput drug screen in 47 multiple myeloma cell lines against the NCATS MIPE library collection: AMO1_DSMZ cell viability assay (AID 1918927; further: nearly all actives have a fitted effect of over 30% in size; further: potency means the concentration at half of the fitted maximal effect)
# How it was run: as §2
# [18] = Quantitative High-Throughput drug screen in 47 multiple myeloma cell lines against the NCATS MIPE library collection: ARP1_JJKsccF8 cell viability assay (AID 1918928; further: nearly all actives have a fitted effect of over 40% in size; further: potency means the concentration at half of the fitted maximal effect)
# How it was run: as §3
# [19] = Quantitative High-Throughput drug screen in 47 multiple myeloma cell lines against the NCATS MIPE library collection: JJN3_DSMZ cell viability assay (AID 1918966; further: nearly all actives have a fitted effect of over 50% in size; further: potency means the concentration at half of the fitted maximal effect)
# How it was run: as §2
# [20] = Quantitative High-Throughput drug screen in 47 multiple myeloma cell lines against the NCATS MIPE library collection: Karpas417_ECACC cell viability assay (AID 1918961); conditions: Karpas417 myeloma viability, CellTiter-Glo ATP luminescence, 48 h; viability (% of DMSO): at 45.8 µM (top of the series); further: potency means the concentration at half of the fitted maximal effect
# How it was run: as §4
SMILES,Potency [1],Potency [2],Potency [3],Potency [4],outcome [5],Potency [6],Potency [7],Potency [8],Potency [9],Potency [10],Potency [11],Potency [12],Potency [13],Potency [14],Potency [15],Potency [16],Potency [17],Potency [18],Potency [19],Potency [20]
Cc1c(NC(=O)c2ccc(C(C)(C)C)cc2)cccc1-c1cn(C)c(=O)c(Nc2ccc(C(=O)N3CCOCC3)cc2)n1,inactive,inactive,5.88 µM (active),inactive,inactive,23.5 µM (active),23.5 µM (active),18.7 µM (active),9.35 µM (active),6.62 µM (active),inactive,13.2 µM (active),–,–,–,–,–,–,–,–
O=C(Nc1cccc(Br)c1)c1cccc(S(=O)(=O)N2CCCCCC2)c1,inactive,inactive,inactive,inactive,inactive,–,–,–,20.9 µM (active),16.6 µM (active),–,–,inactive,16.6 µM (active),7.43 µM (active),18.7 µM (active),–,–,–,–
CN(C)CCC(c1ccccc1)c1ccccn1 (stereo not given),inactive,inactive,inactive,inactive,inactive,–,–,–,–,–,–,–,–,–,–,–,–,–,–,–
COCCOc1nc(-c2ccc(Cl)c(Cl)c2)n(-c2ccc(NC(=O)CCl)cc2)n1,inactive,inactive,inactive,inactive,inactive,–,9.35 µM (active),–,–,–,11.8 µM (active),–,inactive,16.6 µM (active),14.8 µM (active),11.8 µM (active),16.6 µM (active),23.5 µM (active),–,–
COc1cc(Nc2ncc(F)c(Nc3ccc4c(n3)NC(=O)C(C)(C)O4)n2)cc(OC)c1OC,inactive,inactive,inactive,inactive,inactive,20.9 µM (active),–,–,inactive,–,–,0.935 µM (active),–,–,–,–,inactive,5.9 µM (active),–,–
CC(C)(C)COc1ccc(-n2cc(C(=O)O)cn2)cc1C#N,inactive,inactive,–,–,–,inactive,inactive,inactive,inactive,–,inactive,inactive,–,inactive,–,inactive,inactive,inactive,inactive,–
O=C(O)CCc1nc(-c2ccccc2)c(-c2ccccc2)o1,inactive,inactive,inactive,–,inactive,–,–,–,–,–,–,–,inactive,–,–,–,–,–,–,–
COc1ccc2cccc(CCNC(C)=O)c2c1,inactive,inactive,–,–,–,inactive,inactive,inactive,inactive,inactive,inactive,inactive,–,–,–,–,inactive,inactive,–,–
Oc1ccc(C2=Cc3ccc(O)cc3OC2)cc1,inactive,inactive,–,–,–,1.32 µM (active),0.833 µM (active),2.35 µM (active),–,–,5.26 µM (active),–,–,1.66 µM (active),3.32 µM (active),0.662 µM (active),2.64 µM (active),4.18 µM (active),1.48 µM (active),–
O=C(O)c1ccccc1C(=O)Nc1ccc(-c2ccccc2)cc1,inactive,inactive,23.9 µM (active),23.9 µM (active),inactive,inactive,–,–,inactive,inactive,inactive,inactive,–,inactive,–,inactive,inactive,inactive,–,–
CO[C@H]1C(=O)[C@]2(C)[C@@H](OC)C[C@H]3OC[C@@]3(OC(C)=O)[C@H]2[C@H](OC(=O)c2ccccc2)[C@]2(O)C[C@H](OC(=O)[C@H](O)[C@@H](NC(=O)OC(C)(C)C)c3ccccc3)C(C)=C1C2(C)C,inactive,inactive,–,–,–,inactive,inactive,inactive,–,inactive,–,inactive,–,–,–,inactive,–,inactive,–,–
CC(C)C(=O)Nc1ncc(-c2cc(C(F)F)nn2-c2c(Cl)cccc2Cl)s1,inactive,inactive,inactive,inactive,inactive,–,26.4 µM (active),–,–,16.6 µM (active),–,23.5 µM (active),inactive,20.9 µM (active),10.5 µM (active),23.5 µM (active),8.33 µM (active),–,–,–
Cc1cccc(Nc2nc(-c3ccncc3)cs2)c1,inactive,inactive,–,inactive,inactive,18.7 µM (active),18.7 µM (active),–,–,23.5 µM (active),–,20.9 µM (active),–,–,–,18.7 µM (active),11.8 µM (active),–,–,–
c1ccc2c(Cc3c[nH]c4ccccc34)c[nH]c2c1,inactive,inactive,–,–,–,20.9 µM (active),0.935 µM (active),1.48 µM (active),9.35 µM (active),–,4.18 µM (active),10.5 µM (active),–,inactive,–,3.32 µM (active),8.33 µM (active),20.9 µM (active),–,–
CCOC(=O)C1=C(N)Oc2ccc(Br)cc2C1C(C#N)C(=O)OCC (stereo not given),inactive,inactive,inactive,inactive,inactive,20.9 µM (active),14.8 µM (active),20.9 µM (active),18.7 µM (active),–,20.9 µM (active),23.5 µM (active),–,–,–,18.7 µM (active),–,–,20.9 µM (active),8.33 µM (active)
O=C(Nc1c(Cl)cncc1Cl)c1ccc(OC(F)F)c(OCC2CC2)c1,inactive,inactive,–,–,–,inactive,26.4 µM (active),inactive,–,inactive,–,inactive,–,inactive,–,–,inactive,inactive,inactive,–
